Source: PubChem BioAssay (ICCB-Longwood Screening Facility, Harvard Medical School)
Many of the other results were omitted from the sample, so hits are more common in it than they were.
VACV E9 pol inh – inhibitors of vaccinia virus processive DNA synthesis (E9 polymerase); in vitro processive DNA synthesis, absorbance read-out; hits give low values; normalized absorbance, % (test concentration not listed); 46,000 compounds, 0.94% hits; AID 493162; in the data active = normalized absorbance mostly below about 85%, no sharp cut-off; inactive = mostly above about 86%
Active calls of the source: *.

SMILES | VACV E9 pol inh
OC(CN1CCNCC1)Cn1c2ccc(Br)cc2c2cc(Br)ccc21 (configuration not stated) | 31*
COC(=O)[C@@H](N)CCCN=C(N)N[N+](=O)[O-] | 100
Cc1cc(NS(=O)(=O)c2ccc(N=Cc3ccccc3O)cc2)no1 | 98
O=C(SC1=NCCc2ccccc21)c1ccccc1 | 97
CC1=C(C(=O)Nc2ccccc2)C(CC(C)C)n2ncc(C(=O)Nc3ccccc3)c2N1 (configuration not stated) | 98
Cc1cc(OC(=O)c2ccco2)nc(SCc2c(Cl)cccc2Cl)n1 | 50*
CCn1c2ccccc2c2cc(C=Nc3cccc(C#N)c3)ccc21 | 77*
CCC(CC)C(=O)NCc1ccc2[nH]c(C)cc2c1 | 101
O=C(NCCC1=CCCCC1)c1cc2c(s1)-c1ccccc1SC2 | 94
CCn1c2ccccc2c2cc(/C=N/n3cnnc3)ccc21 | 61*
CC1CCCCC1NC(=O)c1cc(-c2cccs2)nc2ccccc12 (configuration not stated) | 105
CN1CN=C(SCc2ccc(Cl)c(Cl)c2)NC1 | 65
CCOC(=O)CN1C(=O)/C(=C/c2ccccc2)SC1=S | 82*
O=C(Nc1ccc(Cl)cc1)c1c[nH]n2c(=O)cc(C3CCNCC3)nc12 | 102
O=C(Cc1ccc(Cl)cc1)c1ccc(Cl)cc1 | 79*
N=C1S/C(=C/c2ccco2)C(=O)N1c1nccs1 | 52*
CCS(=O)(=O)N1CCN=C1SCc1ccccc1C | 78*
O=C(CC(SCc1ccc(Cl)cc1)C(=O)O)c1ccc(Cl)cc1 (configuration not stated) | 97
CCOC(=O)Cc1cc(=O)oc2cc(OCC)ccc12 | 98
Cc1cc(OCc2cccc(C(F)(F)F)c2)c2c3c(c(=O)oc2c1)CCC3 | 100
COc1ccc(CNc2nc(-c3ccc(OC)cc3)no2)cc1 | 108
CCCN(C(=O)c1cc2cc3ccc(OC)cc3nc2s1)c1ccc(CC)cc1 | 105
COc1ccc(C=Nc2ccccc2)cc1 | 101
Cc1cccc(C)c1NC1OC(=O)c2ccccc21 (configuration not stated) | 99
CCN(CC)CCOC(=O)C(c1ccccc1)c1ccccc1 | 103
SMILES | VACV E9 pol inh
C=CCc1ccccc1COCC(O)CN1CC(C)OC(C)C1 (configuration not stated) | 88
CCOc1ccc(N2Cc3ccccc3C2=N)cc1 | 100
Cc1ccc(-c2cn3cccnc3n2)cc1NC(=O)Nc1ccccc1 | 104
CC(C)CCNC(=O)c1cc(Sc2ccc(F)cc2)nc2ccccc12 | 91
CC1CCN(C(=O)COC(=O)c2ccc(N(C)C)cc2)CC1 | 102
CC(C(=O)O)N1C(=O)/C(=C/c2cccc3ccccc23)SC1=S (configuration not stated) | 85
NC(=O)CCN1CCn2c1nc1ccccc12 | 100
Cc1nnc(Sc2cc(C(=O)NCc3ccccn3)c3ccccc3n2)s1 | 98
Cc1cc(OCC(=O)NC(Cc2c[nH]c3ccccc23)C(=O)O)cc(C)c1Cl (configuration not stated) | 60*
CC(C)N(C)c1ncnc2sc3c(c12)CCC3 | 100
CC(C)Sc1nnc(CSc2ncccn2)n1-c1ccc(F)cc1 | 75
CCc1cc2c(=O)c(-c3csc(C)n3)coc2cc1O | 106
O=C(OCC1CCCN2CCCCC12)c1ccc(F)c(F)c1 (configuration not stated) | 100
Cc1ccc2oc(=O)cc(CN3CCOCC3)c2c1 | 99
O=C(CN1C(=O)/C(=C\c2cccc(F)c2)Oc2ccccc21)N1CCN(c2ncccn2)CC1 | 102
C=C1N(c2nc(C)cc(C)n2)C(=O)OC1(C)C | 100
c1ccc(CN2CN=C(Nc3nc4ccccc4o3)NC2)cc1 | 103
CCOC(=O)N1CCN(c2cc(NCCC(=O)O)c3c4c(onc24)-c2ccccc2C3=O)CC1 | 70*
Cc1nc(NC2=NCN(Cc3ccccc3)CN2)nc2ccccc12 | 73*
Cc1ccc(N(Cc2ccco2)C(=O)c2cccnc2)cc1 | 101
Cc1ccc(NC(=O)C2Cc3ccccc3C(=O)O2)cc1C (configuration not stated) | 110
O=C(O)Cn1cc(C(=O)C2CC2)c2ccccc21 | 89
COc1ccc(N2C(=O)C(O)=CC2(OC)c2ccccc2)cc1 (configuration not stated) | 95
C[N+]1(Cc2ccco2)Cc2ccccc2C1 | 100
Cn1c(SCC(=O)N2CCCC2)nnc1-c1c[nH]c2ccccc12 | 100
SMILES | VACV E9 pol inh
O=C(Nc1cccc(Cl)c1Cl)C1CC(=O)N(Cc2ccccc2)C1 (configuration not stated) | 101
O=C(c1oc(=O)c2ccccc2c1-c1ccccc1)N1CCCN(Cc2ccc(F)cc2)C1 | 95
Cc1cccc(N(C)C(=O)c2cccc3c2SCCC3=O)c1 | 99
Cc1ccc2c(c1)N(C(=O)N1CCC(C(=O)O)CC1)CC(C)O2 (configuration not stated) | 94
O=C(Nc1ccc(Cl)cc1)OCc1ccc(Cl)nc1 | 89
COc1ccc(Nc2ccnc3ccccc23)cc1 | 98
CN1CCN(CCNC(=O)c2cc3c(=O)n(C)c4ccccc4c3n2C)CC1 | 62*
NC(=O)COc1ccc(/C=c2/sc3nc4ccccc4n3c2=O)cc1 | 100
COc1cccc(CC(C)C(N)=O)c1 (configuration not stated) | 95
COC(CNC(=O)c1cc(Sc2nnc(C)s2)nc2ccccc12)OC | 93
CCN1CCCC1CNC(=O)c1cc2c(s1)-c1ccccc1SC2 (configuration not stated) | 73*
CC(C)(C)c1ccc(NC(=O)N2CCN(C3c4ccccc4-c4ccccc43)CC2)cc1 | 100
COc1ccc2[nH]c3c(N(C)C)ncnc3c2c1 | 64*
COC(=O)c1ccccc1OCC(=O)Nc1ccc(C)cc1C | 110
CN1/C(=C/C=C/c2oc3ccccc3[n+]2C)Oc2ccccc21 | 89*
COc1ccc2c(C)nc(/N=C(\N)NC(C)=O)nc2c1 | 54*
O=C(CCC(=O)n1ncc2ccc(Cl)cc21)NC1CCCc2ccccc21 (configuration not stated) | 98
Clc1ccc(-c2nc3c4ccsc4ncn3n2)cc1 | 108
CCOC(=O)c1c(-c2ccccc2)csc1N | 94
O=C(CSC1=NCCc2ccccc21)c1ccccc1Cl | 87
Cc1cc(-c2ccccc2N)nc2ccccc12 | 99
COc1ccc(-c2ccnc(SCC(=O)c3ccc(Cl)cc3)n2)cc1 | 99
CSc1nc(-c2ccccc2)nc2c1Cc1c(CO)cnc(C)c1O2 | 101
C[C@@]1(CO)[C@H](O)CC[C@@]2(C)[C@H]1CC[C@H]1C[C@@H]3C[C@@]12CC[C@]3(O)CO | 15*
Cc1ccc(/C=C2/Sc3ccccc3NC2=O)cc1 | 99
SMILES | VACV E9 pol inh
COc1cc2c(cc1OC)CN(C(=O)c1ccco1)CC2 | 102
CCOC(=O)c1ccc(NC(=O)c2ccc(Cl)cc2)cc1 | 99
NNC(=O)CSCc1ccc(Cl)cc1 | 100
O=C1N[C@H](C(=O)O)C1Cc1ccccc1 (some centres not stated) | 99
NC(=Nc1ccccc1)NC(=O)c1nc(Cl)c(N)nc1N | 51*
CC(C)CCNC(=O)c1ccc2c(=O)n3c(nc2c1)CCCCC3 | 100
O=C1c2ccccc2-c2nn(C(=O)c3ccncc3)c3cccc1c23 | 79
O=C1c2ccc(O)c(O)c2C(=O)c2c(O)ccc(O)c21 | 78
CCc1cc2c(cc(C(=O)OC)n2Cc2ccc(Br)cc2F)s1 | 101
CCN1CCN(Cc2ccc(NC(=O)Cc3noc4ccccc34)cc2)CC1 | 90
CCCCN1CCN(c2nc(-c3ccccc3)c3cc(C)ccc3n2)CC1 | 100
